# CtBP-E1A blk – inhibitors of CtBP/E1A interaction; AlphaScreen GST-E1A/His-CtBP binding, 1536-well; stronger effect = lower value; activity change, % (no concentration beside the values); hit rate 0.49% among 340,000; AID 651724; in the data active = activity change below about -65%; inconclusive = mostly about -30% to -63%; note: % is set by controls: 0 for no effect and ±100 for the full control effect
#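 Protein mix (5X: 125 nM each GST-E1A, His-CtBP) was incubated with pinned compound 2 h at 37 deg C in dark, in 50 mM Tris pH 8.0 buffer with 300 mM NaCl. Glutathione donor and nickel acceptor beads followed; AlphaScreen signal read after 1 h.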
# BAZ2B block – blocks human BAZ2B. Q9UIF8. AlphaScreen BAZ2B-H3K14Ac peptide displacement. Potency, µM (doses to about 114 µM), inactives show at the highest dose activity change, negative = inhibition, actives largely listed as inhibitors. hit rate 4.4% among 360,000. AID 504333; note: potency is the fitted concentration of half-maximal effect; % is set by controls: 0 for no effect and ±100 for the full control effect; nearly all actives have a fitted effect of over 60% in size
#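 AlphaScreen displacement: compounds (up to 110uM) incubated 30 min at room temperature with a preformed 50 nM BAZ2B/50 nM biotinylated H3K14Ac peptide complex in PBS pH 7.4 with Tween-20. Donor and acceptor beads at 10 ug/mL final added, 20 min light-protected before reading.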
# HP1b chromo inh – blocks HP1-beta chromodomain binding to methylated histone tails | AlphaScreen HP1-beta / biotin-H3K9me3 peptide binding | P83916 | Potency, µM (doses to about 114 µM), for inactives: top-dose activity change, negative = inhibition, hits mostly inhibitors | hit rate 0.56% among 390,000 | AID 540317; note: potency is the fitted concentration of half-maximal effect; nearly all actives have a fitted effect of over 70% in size
# Target sequence (P83916 whole entry, looked up): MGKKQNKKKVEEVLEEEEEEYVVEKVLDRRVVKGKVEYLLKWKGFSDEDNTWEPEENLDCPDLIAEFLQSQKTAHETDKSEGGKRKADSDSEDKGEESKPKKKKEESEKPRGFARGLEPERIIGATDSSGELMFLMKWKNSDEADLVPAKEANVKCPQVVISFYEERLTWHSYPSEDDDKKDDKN
#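 Compound inhibition of the preformed complex between 50 nM HP1-beta and 50 nM biotinylated H3K9me3 peptide was read by AlphaScreen. Buffer was PBS pH 7.4 with 0.01% Tween-20. Incubations ran 30 min at room temperature, with 10 ug/mL donor/acceptor beads.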
# Six1-Eya2 blk – inhibitors of human Six1/Eya2 interaction. AID 651725. hit rate 0.56% among 360,000. AlphaScreen GST-Six1/His-Eya2 binding, biochemical; stronger effect = lower value. activity change, % (concentration not given with the values); in the data active = activity change below about -65%; inconclusive = mostly about -30% to -63%; note: % is set by controls: 0 for no effect and ±100 for the full control effect
#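 AlphaScreen luminescence read after one hour at 37 °C in darkness. Pin-transferred compounds met GST-Six1 and His-Eya2 protein (5X stock 250 nM/500 nM) plus glutathione donor and Ni-chelate acceptor beads (5X, 50 ug/mL).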
# JMJD2A Tudor inh – blocks the human JMJD2A Tudor domain; AID 504339; hit rate 4.4% among 390,000; O75164; Potency, µM (series often up to 114 µM), for the others: at the highest dose activity change, negative = inhibition, hits mostly inhibitors; AlphaScreen JMJD2A-Tudor / H3K4me3 peptide binding; note: potency is the fitted concentration of half-maximal effect; % is set by controls: 0 for no effect and ±100 for the full control effect; nearly all actives have a fitted effect of over 50% in size
# TDP1 inh – blocks human tyrosyl-DNA phosphodiesterase 1; Q9NUW8; recombinant TDP1, AlphaScreen DNA substrate cleavage; Potency, µM (doses to about 130 µM), for inactives: at the highest dose activity change, negative = inhibition, most hits filed as inhibitors; hit rate 0.28% among 350,000; AID 485290; note: potency is the fitted concentration of half-maximal effect; % is set by controls: 0 for no effect and ±100 for the full control effect; nearly all actives have a fitted effect of over 40% in size
#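 Recombinant E. coli-expressed Tdp1 (1 nM) preincubated with compound 15 min at RT, then 5'-biotin/3'-phosphotyrosine-FITC DNA substrate (15 nM) added for 5 min. AlphaScreen beads (10 ug/ml) added, 10 min RT; tyrosine-FITC cleavage read as signal loss.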
# * = called active by the depositor; ? = inconclusive; . = no result given; [ ] = dose if it differs, or a comment. An excerpt weighted towards active compounds, which were near 5.3% of everything screened. Unless noted, calls come from the whole dose curve; as a rule, active = well fitted inhibition curve with a large enough effect; inconclusive = small, poorly fitted or top-dose-only effect; inactive = no such curve, though single readings can be large or run the other way.
SMILES,CtBP-E1A blk,BAZ2B block,HP1b chromo inh,Six1-Eya2 blk,JMJD2A Tudor inh,TDP1 inh
CCS(=O)(=O)c1c(Nc2ccc(F)c(Cl)c2)sc(C(=O)c2ccccc2)c1N,.,?,-7%,.,?,-3%
Cc1cccc(Cn2c(O)c(N=NC(=S)Nc3ccccc3F)c3ccccc32)c1,.,8.9µM*,-12%,-14,10µM*,11%
CCOc1cc(CN2CCN(C(=O)c3cccc4ccccc34)CC2)ccc1OC,.,50µM*,?,-3,20µM*,5%
CC(C)(C)c1ccc(C(=O)NNc2cc(N3CCCCC3)nc(N3CCCCC3)n2)cc1,-11,10µM*,7.1µM*,-9,?,6%
CCCC(C(=O)O)N1C(=O)/C(=C2\C(=O)N(C)c3ccccc32)SC1=S (stereo not drawn),4,45µM*,-37%,1,?,9%
COc1ccc(-c2n[nH]c(=S)n2-c2ccc(C)cc2)cc1,0,-15%,-3%,-4,?,8%
CCCCNc1nc(C)nc2c1nc(-c1ccccc1)n2CC(C)(C)CN(C)C,.,.,.,.,.,7%
COc1ccc(C(C)C)cc1S(=O)(=O)NCCc1c(C)[nH]c2c(Cl)cccc12,.,28µM*,-12%,.,?,5%
CCCN1C(=O)/C(=C/c2ccncc2)SC1=S,6,25µM*,?,0,?,-3%
CN1CCc2c(sc3c2C(=O)NC(c2cn(Cc4ccccc4)c4ccccc24)N3)C1 (stereo not drawn),-27,45µM*,?,-13,40µM*,6%
C=CCc1cc(C)ccc1OCC(O)CN1CCN(c2ccccc2)CC1 (stereo not drawn),-15,50µM*,40µM*,-16,2.8µM*,10%
O=C(Nc1ccccn1)c1ccc(Cl)s1,1,4%,43%,6,2%,-1%
O=C(OC(C(=O)NCc1cccs1)c1ccccn1)c1cccs1 (stereo not drawn),1,56µM*,13%,3,-11%,2%
O=C(CCS(=O)(=O)c1nc(-c2ccc3c(c2)OCO3)cc(C(F)(F)F)n1)Nc1ccc(Br)cc1,.,2%,41%,.,7%,3%
COc1ccc(CN(Cc2ccccc2)C(=O)c2ccc(OC)cc2O)cc1,.,.,.,.,-35%,-14%
Cc1nc(NC(=O)C2CCCC2)sc1Cc1ccc2c(c1)OCO2,5,50µM*,13%,-8,?,5%
COc1ccc(/C=C/N(CCc2ccc(OC)c(OC)c2)C(C)=O)cc1,.,.,.,.,.,7%[21 µM]
Clc1ss/c(=N\c2ccccn2)c1Cl,-86*,40µM*,18%,-92*,-11%,8%
Cc1ccc(-c2nnc(SCC(=O)Nc3cccnc3Cl)n2N)cc1,.,.,54%,-1,-5%,-13%
O=C(Nc1ccc2oc(-c3ccncc3)nc2c1)c1ccc2c(c1)OCCO2,2,56µM*,-19%,-8,56µM*,-12%
COC(=O)c1ccccc1NC(=O)c1noc2c1CSc1ccccc1-2,.,40%,80%,.,25%,-11%
O=[N+]([O-])c1cccc(/C=N/N2CCN(Cc3ccccc3)CC2)c1,-22,25µM*,-13%,-23,?,7%
CCCN1CCN(CC2=C(C(=O)OCC)C(c3cccc(OC)c3OC)NC(=O)N2)CC1 (stereo not drawn),.,-4%,38%,.,0%,-1%
Cc1cccc(-n2c(C)cc(C(=S)N3CCOCC3)c2C)c1C,-1,-24%,?,-17,?,3%
COc1ccccc1C1CC(c2ccco2)=NN1S(C)(=O)=O (stereo not drawn),1,-13%,-22%,2,50µM*,-1%
SMILES,CtBP-E1A blk,BAZ2B block,HP1b chromo inh,Six1-Eya2 blk,JMJD2A Tudor inh,TDP1 inh
O=C(c1ccncc1)N1CCN(C(=O)c2cccc3ccccc23)CC1,1,-19%,39%,-5,-11%,-2%
S=c1[nH]c2ccccc2n2c(=S)[nH]nc12,-11,50µM*,19%,?,22µM*,.
CN(C)S(=O)(=O)N(CC(=O)NCCSc1ccccc1)c1ccccc1,.,0%,21%,.,-7%,0%
Cc1nn(C)c2c1c(-c1ccccc1)cc(=O)n2CC(=O)NC(C)c1ccccc1 (stereo not drawn),.,50µM*,40µM*,.,50µM*,.
CC[n+]1c(/C=C/N(C)c2ccccc2)n(-c2ccccc2)c2ccc(-c3nc4ccccc4s3)cc21,-10,-18%,-13%,-18,35µM*,9%
COc1ccccc1N1CCN(C(=O)C2CC2)CC1,0,.,20%,-1,-4%,.
Cc1cc(-c2ccccc2)nc(N/N=C/c2ccc(N(C)C)cc2)n1,.,.,?,-29,35µM*,.
CC(C)c1ccc(NC(=O)c2csnn2)cc1,9,-27%,9%,5,-16%,5%
COc1cccc(C2Nc3cc(Cl)c(S(N)(=O)=O)cc3S(=O)(=O)N2)c1 (stereo not drawn),3,1%,-16%,3,50µM*,5%
CCn1nc(C)c2c(-c3ccccc3)cc(=O)n(C(C)C(=O)NCCc3ccc(Cl)cc3)c21 (stereo not drawn),.,-10%,27%,.,-17%,-3%
O=C(O)CC(C(=O)O)N1C(=O)/C(=C/c2ccc(-c3nc4ccccc4s3)o2)SC1=S (stereo not drawn),?,50µM*,28µM*,-77*,50µM*,.
O=c1c(C=Nc2cccc(C(F)(F)F)c2)c[nH]n1-c1cccc(Cl)n1,10,?,-5%,0,40µM*,-14%
COc1ccc(CCNc2ncnc3c2nnn3C)cc1OC,.,6%,37%,.,6%,5%
Cc1ccc(CNC(=O)c2ccc(Cn3nc(C)c(Cl)c3C)o2)cc1,0,50µM*,25%,-7,?,-2%
COC(=O)c1ccc([C@H]2Nc3ccc(S(=O)(=O)Nc4cccc(C)c4)cc3[C@H]3C=CC[C@H]32)cc1,.,40µM*,-14%,.,35µM*,.
COc1cc(CN2CCC(C(=O)N3CCN(c4ccccc4F)CC3)CC2)cc(OC)c1OC,-3,50µM*,?,-1,2.5µM*,-2%
CCOC(=O)C(Sc1nnc2c3ccccc3n(CC)c2n1)C(=O)OCC,-72*,10%,10%,?,-10%,2%
C=CCc1ccc(OCCn2cncn2)c(OC)c1,.,10%,34%,-6,6%,.
COc1ccc(OC)c(NC2=C(c3ccccc3)C(=O)c3ccccc32)c1,.,5.6µM*,13µM*,.,13µM*,12%
